Most compounds without a hit are left out; they make up all but 3.8% or so of the library.
HSF1 inh: HSF1 inhibitors in luciferase reporter cells, primary screen, cell-based, NIH3T3, luminescence; NIH3T3-HGL HSE-luciferase, MG132-induced, luminescence 8 h; stronger effect = lower value; activity change, negative = inhibition, % at 7.5 µM (by protocol); hit rate 0.77% among 300,000;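 active = more than half of replicate wells show activity change below -50%, luminescence cut by over half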;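 also: luciferase reports HSF-1 transcriptional activity via heat shock element; 0% = median of DMSO wells and -100% = zero luminescence signal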
NALP1 yeast inh: NALP1 inflammasome inhibitors in reconstituted yeast, colorimetric, S. cerevisiae, triplicate retest. S. cerevisiae NALP1/ASC/caspase-1 growth, X-gal OD620, 72 h. inhibition, % at 10 µM. hit rate 0.61% among 280,000; in the data active = inhibition mostly above about 24%, no sharp cut-off; inactive = mostly below about 32%
Hsp70 activator: Hsp70 transcriptional activators, primary screen, cell-based, HeLa, Hsp70 promoter luciferase, luminescence, 10 µM | hit rate 0.04% among 200,000 | AID 1203, 2008 | activation, % at 10 µM | HeLa Hsp70 promoter luciferase reporter; scaled: vehicle 0, proteasome-inhibitor control 100%;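 active = activation above the mean across all tested compounds plus 3 SD, cutoff set per campaign, cut at about 5.5% in these data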;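 also: 100% = MG132 at 30 µM as the positive control and 0% = DMSO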
HSF-1 act: HSF-1 activators, primary screen, NIH3T3-HGL cells, MG132 stress, luminescence, single point; NIH3T3-HGL HSF-1 luciferase reporter, 8 h; 100% = twice DMSO control signal; activation, % at 9 µM; hit rate 1.7% among 300,000;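 active = mean replicate activation of at least 50% with a set share of replicates each reaching 50%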;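 also: 0% = median of the neutral control wells and 100% = twice that signal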
HSP90 refold inh: HSP90 inhibitors, primary screen, cell lysate, luminescence; inhibition, % at 5.6 µM; hit rate 0.91% among 290,000; Rabbit reticulocyte lysate, luciferase refolding luminescence, 3 h; Heat shock protein HSP 90 (rabbit reticulocyte lysate; luciferase refolding);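 active = inhibition above the screen-wide mean plus 3 SD, computed separately per campaign, cut at about 16% in these data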;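 also: 0% = DMSO wells and 100% = 60 µM geldanamycin wells; inhibitors lower the luminescence because luciferase stays unfolded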
p-CIP stab down: p/CIP-EGFP fusion destabilizers, primary screen, fluorescence, F442A cells. AID 1984, 2009. hit rate 0.01% among 290,000. decrease of EGFP signal, % at 10 µM. Q05BA5. 16 h;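 active = EGFP signal decrease of at least 30% at 10 µM or well 3 SD below plate mean, unless failing retest; inactive = the rest, including hits failing retest or dose response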
Target sequence (Q05BA5 1-1403): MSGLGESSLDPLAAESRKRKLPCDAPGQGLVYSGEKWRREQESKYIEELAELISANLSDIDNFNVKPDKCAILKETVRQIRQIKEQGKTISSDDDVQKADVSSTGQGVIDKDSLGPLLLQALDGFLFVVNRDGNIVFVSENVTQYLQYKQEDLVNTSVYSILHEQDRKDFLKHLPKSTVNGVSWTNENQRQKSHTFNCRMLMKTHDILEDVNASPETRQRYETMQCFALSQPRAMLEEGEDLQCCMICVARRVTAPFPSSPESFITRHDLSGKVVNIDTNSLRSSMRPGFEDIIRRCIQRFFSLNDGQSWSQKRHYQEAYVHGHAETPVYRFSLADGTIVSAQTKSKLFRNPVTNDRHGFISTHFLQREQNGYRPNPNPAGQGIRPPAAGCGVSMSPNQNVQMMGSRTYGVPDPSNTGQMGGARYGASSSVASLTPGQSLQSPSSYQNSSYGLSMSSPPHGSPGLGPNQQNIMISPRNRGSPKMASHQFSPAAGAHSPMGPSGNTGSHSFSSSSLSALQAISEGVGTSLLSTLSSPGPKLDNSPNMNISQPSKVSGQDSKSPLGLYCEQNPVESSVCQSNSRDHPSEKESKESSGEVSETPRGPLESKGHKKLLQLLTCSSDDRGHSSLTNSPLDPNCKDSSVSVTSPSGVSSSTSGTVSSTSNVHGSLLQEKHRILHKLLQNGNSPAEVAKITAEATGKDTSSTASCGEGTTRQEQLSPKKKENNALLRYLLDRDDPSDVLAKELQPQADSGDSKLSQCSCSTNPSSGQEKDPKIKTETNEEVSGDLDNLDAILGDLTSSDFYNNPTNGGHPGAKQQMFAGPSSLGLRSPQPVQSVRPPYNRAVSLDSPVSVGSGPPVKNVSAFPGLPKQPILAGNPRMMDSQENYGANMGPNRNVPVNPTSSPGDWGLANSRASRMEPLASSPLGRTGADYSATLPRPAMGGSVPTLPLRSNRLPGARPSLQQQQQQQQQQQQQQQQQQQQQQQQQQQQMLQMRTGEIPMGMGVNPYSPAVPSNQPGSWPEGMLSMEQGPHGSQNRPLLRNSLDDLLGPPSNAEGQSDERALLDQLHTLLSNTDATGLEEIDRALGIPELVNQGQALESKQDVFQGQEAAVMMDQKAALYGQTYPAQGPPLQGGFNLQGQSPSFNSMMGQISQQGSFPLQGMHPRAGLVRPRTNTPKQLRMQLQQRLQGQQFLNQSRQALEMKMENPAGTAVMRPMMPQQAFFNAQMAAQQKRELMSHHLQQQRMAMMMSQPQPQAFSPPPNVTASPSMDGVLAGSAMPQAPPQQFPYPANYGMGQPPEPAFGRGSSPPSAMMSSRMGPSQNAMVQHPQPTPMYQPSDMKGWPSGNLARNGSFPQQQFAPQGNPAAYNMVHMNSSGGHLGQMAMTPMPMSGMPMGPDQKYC
* hit, by the source's call; ? = inconclusive; nt = not tested or not shown.

SMILES	HSF1 inh	NALP1 yeast inh	Hsp70 activator	HSF-1 act	HSP90 refold inh	p-CIP stab down
COc1ccc(NC(=O)CCC(=O)N/N=C/c2cn(C)nc2C)cc1	12	nt	nt	30	7	-13
COCCNC(=O)c1cc2nc3c(c(C(F)(F)F)n2n1)CCc1ccccc1-3	-5	30*	0	0	-2	-4
O=[N+]([O-])c1ccc2nn(Cc3ccccc3)cc2c1	-1	11	nt	15	-2	6
COc1ccc(-n2nnc3c(SCC(=O)N4CCCc5ccccc54)ncnc32)cc1	30	nt	nt	57*	nt	nt
CC12CNCC(C)(CN(C3(O)C(=O)Nc4ccc(Br)cc43)C1)C2=O (configuration not stated)	8	2	0	15	0	4
COc1ccc(C(=O)c2ccccc2)c(O)c1	9	-4	0	8	0	-16
COc1cccc(-c2c(C(=O)N/N=C(\C)c3ccc(Cl)s3)nnn2-c2nonc2N)c1	27	5	nt	56*	-1	11
Oc1c(Br)cc(Br)cc1C=Nc1ccc2c(c1)OCCO2	-79*	14	0	-80	-2	0
C=CCN1C(=O)C(Cc2ccc(OCC)cc2)S/C1=N\N=C\c1cccs1 (configuration not stated)	19	2	0	56*	-4	-14
CC1=CC2C(C(O)CC3(C)C2CC(C)C32OCOC23COCO3)C2(C)C/C(=C\O)C(=O)C=C12 (configuration not stated)	94*	nt	nt	94*	nt	nt
CC(C)N1C/C(=C/c2cccnc2)C(=O)/C(=C/c2cccnc2)C1	nt	106*	0	nt	4	-11
O=C(COc1ccccc1)NNc1nc2c(F)cc(F)cc2s1	7	19	0	7	6	-9
CCCCN(CCCC)S(=O)(=O)c1c(C)[nH]c(=O)[nH]c1=O	-1	6	0	-8	-2	4
O=C1c2ccccc2S(=O)(=O)N1CCS(=O)(=O)c1ccc(F)cc1	4	-2	nt	25	-1	-8
O=C(NC(=S)Nc1cccnc1Cl)c1ccc(F)cc1	18	-4	nt	44	0	1
COc1ccc(-c2cc(C(=O)N3CCCCCC3)no2)cc1	25	16	nt	60*	10	-11
O=C(Nc1cccc2ccccc12)c1ccc([N+](=O)[O-])o1	58	10	nt	72*	2	-12
O=S(=O)(Cc1ccccc1)Cc1cnc(Cl)s1	0	10	0	8	3	-7
C=CCNc1nnnc2c1sc1nc(N3CCOCC3)c3c(c12)CCCC3	-68*	5	nt	-75	-1	-32
O=C1CCCN1CCCN=c1c([N+](=O)[O-])nn(-c2ccc(Cl)cc2)n1O	33	-9	0	62*	1	-12
O=C(Nc1ccnn1C1CCN(Cc2c[nH]c3ccccc23)CC1)c1ccccc1	-1	18	nt	4	-5	2
Cc1ccc(/C=N/Nc2ccc(C(=O)O)cc2)s1	-76*	-6	0	-79	79*	6
CCOCCCNC(=O)c1ccc(Cn2c(=S)[nH]c3c([nH]c4ccc(OC)cc43)c2=O)cc1	2	-6	0	-3	3	-3
CSc1sc(C(=O)OC(C)C)c2c1C(=O)CC(C)(C)C2	30	4	nt	53*	0	-10
Cc1ccc(-n2nnc(-c3cccnc3Cl)n2)cc1	44	0	0	70*	10	-14
SMILES	HSF1 inh	NALP1 yeast inh	Hsp70 activator	HSF-1 act	HSP90 refold inh	p-CIP stab down
O=S(=O)(c1ccc(Cl)c(Cl)c1)c1snnc1-c1ccccc1	296	28	0	431*	3	7
CN(CCc1cn[nH]c1)Cc1nc(C(c2ccccc2)c2ccccc2)no1	6	10	0	46	-3	-4
COc1ccc(C(=O)C(/C=N/O)=N/Nc2ccc(F)cc2)cc1	2	20*	0	12	-1	-2
CCOC(=O)c1c(C)oc2c1c1c(c3ccccc32)OCN(Cc2cccnc2)C1	nt	14	0	nt	-3	-16
CCOC(=O)c1c(NC(=O)COC(=O)c2ccccc2NC)sc(C(=O)N(C)C)c1C	8	-14	nt	18	8	-13
O=C(N/N=C/c1cn(-c2ccccc2)nc1-c1cccs1)c1ccncc1	10	19	0	27	2	-6
COc1ccc2ccccc2c1CNC(=O)CC1C(=O)NCCN1CC(C)C (configuration not stated)	0	-8	0	1	0	1
COc1ccc(/C=C2\CC/C(=C\c3ccc(OC)c(OC)c3)C2=O)cc1OC	29	24	0	63*	-1	2
O=C(Nc1cccc(N=Cc2cc(Br)cc(Br)c2O)c1)c1ccco1	4	65*	0	-4	4	6
O=C(CSc1nnc(-c2ccccc2Cl)o1)N1CCOCC1	21	21	nt	34	1	0
O=S(=O)(NC1CCCC1)c1cc(F)ccc1F	-8	16	nt	-16	-3	-19
CC(=O)NC(CC(=O)NC1CCCc2ccccc21)c1ccccc1 (configuration not stated)	-1	11	nt	-1	2	7
CN1CCN(S(=O)(=O)c2ccc(NC(=S)NC(=O)C(C)(C)C)cc2)CC1	nt	80*	0	nt	-8	-22
O=S(=O)(Nc1cccc2cccnc12)c1ccccc1	73	14	nt	94*	5	1
COc1ccc2c(c1)CC/C(=C/c1ccccn1)C2=O	38	20	nt	66*	2	3
CC1(C)CC(=O)C=C(Nc2ccc(Br)cc2F)C1	-64*	5	nt	-70	1	-11
CC(=O)Nc1ccc(NC(=S)NC(=O)C2CCCC2)cc1	10	32*	nt	24	7	-8
Cc1cc(=O)oc2cc(OCC(=O)Nc3nccs3)ccc12	25	30	nt	?	6	18
O=S(=O)(Nc1cccc2cccnc12)c1ccc(S(=O)(=O)N2CCCC2)cc1	157	21	0	189*	4	5
N#C/C(=C\c1ccc[nH]1)C(=O)Nc1ccccc1[N+](=O)[O-]	24	17	nt	61*	0	0

Screens from PubChem BioAssay.
